{
  "source": "the supplement of paper PMC6555819",
  "data": [
    {"test_system": "RARg homodimer (NR concentration 270 nM)", "assay": "PBM binding z-score (relative to random genomic background probes); higher = stronger binding; sequences stand for … in GC…GCGATTGACAGCGTAGAATGAAGG", "procedure,_shortened": "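Probes were double-stranded and carried 34-nt variable regions with direct-repeat seeds, single-nucleotide variants, half-site ablations and random human genomic background sequences, printed on custom Agilent 4×180K protein-binding microarrays. Arrays were incubated 1 h with ligand-free nuclear receptor dimers in PBS pH 7.4, 2% milk, 0.02% Triton X-100, 1 mM DTT, 0.2 mg/mL BSA and 0.4 mg/ml salmon testes DNA. Antibodies against each partner (one per run) detected binding, and scanned fluorescence was regression-normalized. Binding z-scores use the random background probes as reference.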", "values": [
      {"sequence": "TAGCCTAGGTCATTCAGGGGCCTGTATAGAAAGC", "PBM binding z-score": 4.02},
      {"sequence": "TGTTGTAGATCAAGCAGGTTAAGAAAGCCTGAGT", "PBM binding z-score": 0.062},
      {"sequence": "CCGACTGGGGCAAGGTTACCCTAACGCACAGCCA", "PBM binding z-score": 1.06},
      {"sequence": "TCGAGTAGGTTACCACTGGGGCATTCAGCTTTCT", "PBM binding z-score": 0.436},
      {"sequence": "TATACAGGGTCAAAGGCTAGAGTACGAATGTCGA", "PBM binding z-score": 5.45},
      {"sequence": "TCATATAGGTAAATGCTAGGTAAAAGTCCGATCT", "PBM binding z-score": 0.36},
      {"sequence": "GGTACGAGGGCAAGTTGATAGCAGAGTTTGATGG", "PBM binding z-score": 2.47},
      {"sequence": "TCATATAGGTAAATGCTAGGTGAAAGTGCGATCT", "PBM binding z-score": 0.488},
      {"sequence": "AATACAGGGTCATCGTAGACCAGAGTACGCACAG", "PBM binding z-score": 5.19},
      {"sequence": "TATCCAGGGTCAAAGGCCAGAGTACGAATGTCGA", "PBM binding z-score": 5.26},
      {"sequence": "CCTACTGGGCCATCAGATCATTGATATCAACGTT", "PBM binding z-score": 0.48},
      {"sequence": "CGTCCAAGGTCAAGGTCCGTGAAAGAGACTCGAA", "PBM binding z-score": 6.84},
      {"sequence": "TCGAGTAGGTTACCGATGGGGCATTCAGCTTTCT", "PBM binding z-score": 0.276},
      {"sequence": "TCATATAGGTAAAGGGTGAAAGTCGGTGTGGTAA", "PBM binding z-score": 0.514},
      {"sequence": "CAAACTTGGTCACCGGAAGGTCAAAGTCCGCATG", "PBM binding z-score": 4.2},
      {"sequence": "TCTATTAGTTGATTAGGGCAACTGAAACAGCGGA", "PBM binding z-score": 0.804},
      {"sequence": "CAAATTAGGTCAAGGTCAAAGTCGGTTTGTGCCA", "PBM binding z-score": 7}
    ]}
  ]
}
